Screening results as filed in PubChem BioAssay.
H9c2 protect: myocardial damage modulation in H9c2 cells | AID 588492 | H9c2 cardiomyocytes, H2O2 injury protection, ATPLite, 2 h | protection from H2O2 cell death, % at 20 µM | hit rate 0.63% among 360,000;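 active means compounds giving at least 50% protection of heart cells from peroxide-induced death in the single-dose screen, raw or plate-pattern-corrected value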;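 further: 0% = DMSO wells with peroxide and 100% = DMSO wells without peroxide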
UBC9 SUMO inh: blocks human SUMOylation mediated by UBC9; HTRF SUMOylation assay, SAE1/SAE2 + UBC9, in vitro; AID 2006; P63279; hit rate 0.36% among 290,000; inhibition, % at 35 µM; in the data active means inhibition above about 50%, passing the limit was not always enough; inconclusive means no clear call, values can overlap the other calls
ALR inh: inhibitors of human sulfhydryl oxidase ALR; P55789; inhibition, % (concentration not given with the values); AID 485317; hit rate 3.8% among 290,000; purified ALR, DTT oxidation, H2O2 HRP-luminol luminescence;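 active means mean replicate inhibition above about 79%, with every replicate also reaching it, limit read from the data; inconclusive means only one of the two criteria met; inactive means mean below limit and not every replicate reaching it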
NTR1 ag: agonists of human neurotensin receptor NTR1. P30989. NTR1-U2OS beta-arrestin-GFP spot imaging, agonist mode. activation, % at 20 µM. hit rate 0.17% among 330,000. AID 493036;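 active means activation at or above 40% of the spot to cytoplasm intensity ratio, with at least 20 cells analyzed; inconclusive means wells under 20 cells, flagged as cytotoxic or low count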;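 further: 0% = DMSO without peptide and 100% = 100 nM NTR1 peptide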
Target sequence (P30989 whole entry, looked up): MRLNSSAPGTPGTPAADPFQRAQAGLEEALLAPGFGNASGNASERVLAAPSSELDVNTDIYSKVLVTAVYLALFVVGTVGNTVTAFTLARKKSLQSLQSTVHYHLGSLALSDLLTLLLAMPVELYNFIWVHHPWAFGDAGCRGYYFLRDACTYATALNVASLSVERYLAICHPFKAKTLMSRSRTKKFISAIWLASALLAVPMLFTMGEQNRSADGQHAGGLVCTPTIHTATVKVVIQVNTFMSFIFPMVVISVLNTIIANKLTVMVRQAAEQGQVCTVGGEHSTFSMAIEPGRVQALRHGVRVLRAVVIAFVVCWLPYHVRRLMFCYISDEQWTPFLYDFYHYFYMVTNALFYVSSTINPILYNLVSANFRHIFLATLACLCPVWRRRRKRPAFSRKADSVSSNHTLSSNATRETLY
Active calls of the source: *; ? = inconclusive; / = no result given; ! = a repeat was not active. Hits are enriched below; roughly 3.9% of the tested compounds scored in any of these assays.

SMILES	H9c2 protect	UBC9 SUMO inh	ALR inh	NTR1 ag
CCOC(=O)c1sc(CS(=O)(=O)c2ccc(Cl)cc2)nc1C	8	4	-12	-1
CCN(CC)c1ccc(SS(=O)(=O)O)cc1	-8	-20	99*!	0
Cn1nc(C(F)(F)F)cc1C(=O)Nc1ccc(-c2ccno2)cc1	-4	5	-1	1
Cc1cc(C(=O)COc2ccc3ccc(=O)oc3c2)c(C)n1Cc1cccs1	-6	14	88*	7
Cc1ccc(NC(=O)CSc2nnc(C)c(=O)n2N)cc1Cl	5	0	48	0
CCOC(=O)c1sc(-c2ccc(Cl)cc2Cl)nc1O	-9	35	97*	0
CC1(C)Oc2ccc(C(=O)N/N=C/c3ccc(O)cc3)cc2NC1=O	17	16	99*	0
Cc1cc(S(=O)(=O)NCCCn2ccnc2)c(C)cc1Cl	-3	10	-11	1
COc1cccc(CNn2cnnc2)c1O	6	18	85*	-2
CCC(=O)Oc1ccc2c(C)cc(=O)oc2c1C	59*	22	/	0
CCCn1c(N2CCC(Cc3ccccc3)CC2)nc2c1c(=O)[nH]c(=O)n2C	-6	-3	0	13
COc1ccc(CN2CCN(c3ccc(F)cc3)CC2)c(OC)c1OC	4	18	51	-2
Cc1ccc(C(=O)Nc2sc3c(c2C(=O)NCc2ccco2)CCCC3)cc1	-3	73*	1	12
C[C@@H]1CN([C@H](C)CO)C(=O)c2cc(NC(=O)Nc3ccc(C(F)(F)F)cc3)ccc2O[C@H]1CN(C)S(=O)(=O)c1cccs1	-3	/	-2	7
COc1ccccc1S(=O)(=O)Cc1ccc(C(=O)N2CCCC2)o1	3	19	93*	13
O=[N+]([O-])c1ccc(Cl)c2c1C1C=CCC1C(c1ccccn1)N2 (stereo not given)	10	22	-20	3
O=C(Nc1cccs1)Nc1c(F)cc(F)cc1Br	-11	14	96*	0
COC(=O)c1ccc(CSc2nc3ccccc3s2)o1	-2	-20	2	1
O=c1o[nH]c(-c2ccccc2)c1-c1ccccc1	2	/	89*	5
Oc1c(Cl)cc(Cl)cc1C=Nc1ccc(Br)cc1	44	19	-30	3
COc1cc(/C=C2\C(=O)NN(c3ccccc3)C2=O)ccc1OCC(N)=O	/	-6	96*	2
CC1(C)C[C@@H]1C(=O)N/C(=C\CCCCSC[C@H](N)C(=O)O)C(=O)O	-4	/	-7	0
COc1ccc(C2Nc3ccccc3NC3=C2C(=O)CC(C)(C)C3)c(OC)c1OC (stereo not given)	3	-5	98*	0
Nc1nc(SCc2ccc(Cl)cc2Cl)nc2nc3c(cc12)CCCC3	-28	11	90*	23
CCCc1cc(=O)[nH]c(SCC(=O)c2cc(C)n(C)c2C)n1	0	1	98*	1
SMILES	H9c2 protect	UBC9 SUMO inh	ALR inh	NTR1 ag
Nc1cc2[nH]c(=O)c3ccccc3c2cc1[N+](=O)[O-]	81*	/	/	/
COCCNS(=O)(=O)c1ccc2c3c(cccc13)C(=O)N2C	1	?	-28	-1
CN(C)c1ccc(N/C(=N\S(=O)(=O)c2cccs2)c2ccccc2)cc1	-5	-19	99*	-1
CCC(=O)NC1=C(Cl)C(=O)C(NC(=O)CC)=C(Cl)C1=O	-19	76*	/	30
COc1cc(-c2coc3c(C(=O)Nc4ccc(C(C)C)cc4)cccc23)ccc1O	-13	/	/	/
CCCCn1c(N)c(N(CC)C(=O)c2ccc(N3CCCC3=O)cc2)c(=O)[nH]c1=O	3	/	/	0
CNC(=O)c1[nH]cnc1C(=O)Nc1cccc(Cl)c1	34	/	-11	0
Cn1c(SCC(=O)c2ccc(O)c(O)c2)nnc1-c1ccccc1	8	13	93*	-1
Cc1ccc(N2CC(C(=O)Nc3nnc(C(C)C)s3)CC2=O)cc1 (stereo not given)	-3	9	-6	1
COC(=O)c1ccc(NC2=C(Cl)C(=O)OC2OC(=O)c2ccccc2)cc1 (stereo not given)	4	14	97*	2
Cc1ccc(S(=O)(=O)N2[C@H](c3ccc(Cl)cc3)CC(=O)[C@@H]3CN(S(=O)(=O)c4ccccc4C)[C@H](c4ccc(Cl)cc4)C[C@@H]32)cc1	-13	/	/	/
CCn1cc(C(=O)NCc2cccc(F)c2)c(=O)c2cc(F)c(N3CCN(C(=O)c4ccco4)CC3)cc21	55*	-10	3	10
COc1ccc(CNCc2cc3c(C(C)(C)C)nn(-c4ccccc4)c3[nH]c2=O)cc1	18	1	-6	4
O=C(COC(=O)Cc1n[nH]c(=O)c2ccccc12)Nc1c(Br)cc([N+](=O)[O-])cc1Br	97*	/	/	/
O=C1C=CC(=O)N1	-45	/	-12	-2
COCCn1c(SCC(=O)Nc2ccc3c(c2)OCCO3)nc2c(c1=O)SC(C)C2 (stereo not given)	-8	-19	99*	4
O=C(c1nc2ccccn2c1CN1CCCC(OCc2ccccc2)C1)N1CCCC1 (stereo not given)	5	3	10	-1
